According to PubChem BioAssay AID1490 (National Center for Advancing Translational Sciences (NCATS), 2009):
“And” between values parts separate entries of the source, which are not always exact repeats. Equal entries are not always repeated. Among all 310,000 compounds or so, about 11,000 (3.5%) were called active. Not shown: some 4% with an inconclusive outcome. Calls come from the whole dose curve; as a rule, active = well fitted inhibition curve with a large enough effect; inconclusive = small, poorly fitted or top-dose-only effect, or another doubt; inactive = no such curve, though single readings can be large or run the other way. What follows is part of a selection rich in actives, with near analogues and random picks from the rest.

Molecular target: 4'-phosphopantetheinyl transferase ffp (Bacillus subtilis) (UniProt Q9F4F7)
Assay: qHTS Assay for Inhibitors of Bacillus subtilis Sfp phosphopantetheinyl transferase (PPTase);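 note: the enzyme is Sfp with the accession as filed and its product quenches rhodamine fluorescence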;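 for Largest response in the series, negative = inhibition: 0% = enzyme reaction without inhibitor and -100% = no enzyme wells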
Conditions: Biochemical Sfp PPTase activity
In short: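 Sfp 15 nM + cpd, 15 min RT; start w/ rhodamine-CoA 5 uM, BHQ-2-YbbR 12.5 uM (final); 50 mM Hepes pH 7.6, 10 mM MgCl2, 0.01% NP-40, 0.01% BSA; read 525/598 nm at 0 and 30 min.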
Potency is the fitted concentration of half-maximal effect.

Largest response in the series, negative = inhibition, inactive:
CCN(CC)c1ccc2cc(C(N)=O)/c(=N\NC(=O)c3ccncc3)oc2c1 -4.99%
O=S(=O)(NC1CCCCC1N1CCC(O)CC1)c1ccc(Cl)cc1 (centres undefined) 10.1%
CC(C)NC(=O)COCc1cc(-c2ccc3c(c2)OCO3)on1 4.15%
Cc1ccc(OCc2n[nH]c(=S)n2-c2ccccc2)cc1 5.12%
COc1ccccc1-n1cn[nH]c1=S -24.2%
O=[N+]([O-])c1cccc(S(=O)(=O)NCc2ccccn2)c1 1.73%
NS(=O)(=O)c1ccc(NC(=S)NC(=O)c2cccnc2)cc1 -95.1%
S=C(Nc1cccc(Cl)c1)Nc1ccc2c(c1)OCCO2 -5.75%
CCOc1ccc(C(C(=O)NC2CCCC2)N(C(=O)c2snc(C(N)=O)c2N)C2CCCC2)cc1 (centres undefined) 16.6%
CC(C)OC(=O)c1c(NC(=O)c2ccco2)sc2c1CCCC2 10.9%
Cc1cc(Cl)nc(NC(=O)Nc2cccc(Cl)c2)n1 -3.29%
COc1ccc2c(c1)N(C)/C(=C1/SC(=S)N(NC(C)=O)C1=O)S2 -12.7%
COc1cccc(CNC(=O)C2CCCN(S(=O)(=O)N3CC(C)CC(C)C3)C2)c1 (centres undefined) 6.86%
Cc1ccc(CNC(=O)C(=O)c2cn(CC(=O)N3CCOCC3)c3ccccc23)cc1 6.58%
COc1ccc(CCCOC(Cn2ccnc2)c2ccc(OC)cc2)cc1 (centres undefined) 10.3% and -14.1%
Cc1ccc(C(=O)NCCNC(=O)c2ccccc2)cc1 10.8%
COc1cccc(NC(=S)NCc2ccco2)c1 16.1%
COc1ccc(C2/C=C\CN(C(=O)c3ccc(C)cc3)C(Cc3ccccc3)C(=O)N2Cc2ccc(F)cc2)cc1 (centres undefined) -6.91%
CC(=O)c1ccc(N2CCN(CC(O)c3ccccc3)CC2)cc1 (centres undefined) 16.5%
CCCCNc1nc(C)nc2c1nc(-c1ccccc1)n2CCCCN(CC)CC 23.3%
Oc1oc(-c2ccccc2Br)nc1/C=N/c1ccccn1 -0.12%
COc1ccc(C(=O)Nc2c(Cl)cc(Cl)cc2C(=O)N2CCC(C)CC2)cc1 11.9%
CCN(CC)c1ccc(NC(=O)c2ccc(Cl)nc2)cc1 2.36%
CCOc1ccc(CCNC(=O)Nc2ccccc2)cc1OCC 11.9%
C=C1C(=CC=C2CCC[C@@]3(C)[C@@H]2CC[C@H]3[C@H](C)CCCC(C)C)C[C@@H](O)C[C@@H]1O 3.54%
COc1ccccc1Oc1ccc(N2CC(C(=O)OCC(=O)c3ccc(F)cc3)CC2=O)cc1 (centres undefined) -1.84%
N#CC1(NC(=O)COC(=O)CCN=C2NS(=O)(=O)c3ccccc32)CCCCC1 8.87%
Cc1nnc(SCC(=O)Nc2cccc(N)c2)n1-c1ccccc1 20%
O=C(CN1CCCC1)Nc1sc2c(c1C(=O)Nc1ccccc1)CCCC2 -1.37%
O=C1COc2ccc(S(=O)(=O)NCCc3ccc(Cl)cc3)cc2N1 13.2%
COc1ccccc1NC(=O)CCN1CCN(c2ccc(Cl)cc2)CC1 3.28%
CCOC(=O)c1c(NC(=O)/C=C/c2ccco2)sc(C)c1C -8.04%
CCc1n[nH]c(=S)n1/N=C/c1c[nH]c2ccc(Br)cc12 11.4%
CC1=C(C(=O)OC2CCCCC2)C(c2ccccc2F)NC(=O)N1 (centres undefined) 7.52%
COc1ccc(CCNC(=O)c2nnc(CS(=O)(=O)c3ccccc3)o2)cc1OC 9.29%
CC1CN(CCOc2ccccc2[N+](=O)[O-])CC(C)O1 (centres undefined) -26.3%
CCCN(CCc1ccccc1)C1CCc2c(O)cccc2C1 (centres undefined) 21.2%
COc1cccc(OCC(=O)Nc2ccccc2C(N)=O)c1 10.7%
CC(C(=O)NC1CCS(=O)(=O)C1)N1C(=O)/C(=C/c2ccc(Cl)cc2)SC1=S (centres undefined) -16.1%
CCn1c(-c2ccoc2C)n[nH]c1=S 11.6%
COc1cc(/C=C/C(=O)O)cc(S(=O)(=O)Nc2ccccc2C(=O)NCCc2ccccc2)c1OC 13.6%
CC1=C(C(=O)Nc2ccccc2)C(c2ccco2)C(C#N)=C(SCC(N)=O)N1 (centres undefined) -0.0015%
O=C(COc1ccccc1Cl)N1CCCCCCC1 23.9%
CCOC(=O)c1ccccc1CN1C(=O)c2ccccc2S1(=O)=O -2.27%
CCCN1CC=C2C(C#N)=C(N)C(C#N)(C#N)C(c3cc(OC)ccc3OC)C2C1 (centres undefined) -12.4%
CN1CCN(S(=O)(=O)c2ccc(NC(=S)NC(=O)C3CC3)cc2)CC1 22.5%

Potency, active:
O=C(NNc1ccccn1)c1ccc(Cl)nc1 56.2 µM
CCC(CC)c1nnc(NC(=O)C2CCN(C(=O)c3ccco3)CC2)s1 39.8 µM
O=C(N/N=C\c1cc(Br)c(Br)o1)C1COc2ccccc2O1 (centres undefined) 39.8 µM
CN1CCc2c(sc3c2c(NCc2ccco2)nc2nnnn23)C1 11.2 µM
O=[N+]([O-])c1cc(Cl)cc(/C=N/NC(=S)Nc2cc(S(=O)(=O)N3CCOCC3)ccc2Cl)c1O 56.2 µM
CCS(=O)(=O)c1cc([N+](=O)[O-])c(Sc2ccccc2N)s1 3.98 µM
CC(=O)c1c(C)[nH]c(=S)c(C#N)c1-c1ccc(F)cc1 44.7 µM
NNc1nnc(NN)c2ccccc12 89.1 µM
Cc1ccc(CSCC2Nc3ccc(C(=O)N4CCN(c5ccc(F)cc5)CC4)cc3NC2=O)cc1 (centres undefined) 50.1 µM
COC(=O)CC1=NN(c2nc(C)cc(C)n2)C(=O)C1 50.1 µM
O=C(CN1C(=O)COc2ccccc21)Nc1ccc(F)cc1 50.1 µM
O=C(CSc1nnc(-c2cccs2)n1Cc1ccco1)c1ccc2c(c1)OCO2 56.2 µM
Cc1nn2c(c1-c1ccccc1)N=C(c1ccco1)CC2c1ccccc1 (centres undefined) 15.8 µM
